# Source: PubChem BioAssay
# Hits are enriched below; roughly 9.3% of the tested compounds scored in any of these assays.
# NPC1 prom act = qHTS Assay for NPC1 Promoter Activators; Huh7 NPC1 promoter luciferase reporter, 24 h; Potency, µM (top dose mostly 9.22 µM), inactives show at the top dose activation, hits mostly activators; 320,000 compounds, 2.4% hits; AID 485313, 2010; further: % of control where 0% means no effect; nearly all actives have a fitted effect of over 60% in size
#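 Quantitative HTS used a cell-based reporter: Huh7 cells stably bearing the NPC1 promoter upstream of luciferase were treated with compounds for 24 h, and promoter activation was read as luminescence.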
# FLuc counter = qHTS profiling assay for firefly luciferase inhibitor/activator using purifed enzyme and Km concentrations of substrates (counterscreen for miR-21 project) | AID 588342, 2011 | Luciferin 4-monooxygenase (Photinus pyralis), P08659 | Potency, µM (doses to about 57.5 µM), for inactives: at the top dose activity change, negative = inhibition, hits mostly inhibitors | 360,000 compounds, 6.9% hits | purified FLuc, Km substrates, luminescence inhibition;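 further: plate controls were vehicle for no effect and reference inhibitor for full effect; nearly all actives have a fitted effect of over 55% in size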
# Target sequence (P08659 whole entry, looked up): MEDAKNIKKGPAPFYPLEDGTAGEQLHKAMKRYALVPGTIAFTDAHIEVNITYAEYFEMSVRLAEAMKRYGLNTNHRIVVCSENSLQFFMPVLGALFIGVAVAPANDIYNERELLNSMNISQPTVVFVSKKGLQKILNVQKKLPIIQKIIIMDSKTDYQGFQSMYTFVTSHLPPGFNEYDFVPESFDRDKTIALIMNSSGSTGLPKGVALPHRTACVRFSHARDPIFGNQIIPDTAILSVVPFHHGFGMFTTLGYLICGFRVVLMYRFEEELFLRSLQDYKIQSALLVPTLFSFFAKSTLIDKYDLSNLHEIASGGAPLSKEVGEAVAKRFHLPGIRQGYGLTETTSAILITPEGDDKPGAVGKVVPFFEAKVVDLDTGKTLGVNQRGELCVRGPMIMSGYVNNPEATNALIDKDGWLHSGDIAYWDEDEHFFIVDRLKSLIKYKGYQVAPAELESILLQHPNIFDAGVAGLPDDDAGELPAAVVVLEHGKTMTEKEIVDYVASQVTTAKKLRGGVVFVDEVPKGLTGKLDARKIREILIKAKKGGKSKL
#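 Purified P. pyralis luciferase (10nM final) with 10uM D-luciferin and 10uM ATP (Km levels) in 50mM Tris acetate pH 7.5, 10mM Mg acetate, 0.01% Tween-20, 0.05% BSA; qHTS 6-point titration, ~60 µM downward; luminescence read.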
# ELG1 genotoxic = qHTS screen for small molecules that induce genotoxicity in human embryonic kidney (HEK293T) cells expressing luciferase-tagged ELG1. HEK293T ELG1-luciferase reporter, luminescence, 16 h. Potency, µM (doses to about 46 µM), for inactives: top-dose activity change, positive = activation, actives largely listed as activators. 330,000 compounds, 1.3% hits; further: % of control where 0% means no effect; nearly all actives have a fitted effect of over 60% in size
#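 Cells (2,000/well) expressing the ELG1-luciferase fusion are dosed by pin tool and kept 16 hr at 37 °C, 5% CO2. Signal comes from ONE-Glo luciferase reagent after 30 min at room temperature.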
# SMN2 splice up = qHTS Assay for Enhancers of SMN2 Splice Variant Expression. HEK293 SMN2-luciferase splicing reporter, luminescence, 30-36 h. Potency, µM (highest dose often 46.1 µM), inactives show at the highest dose activity change, positive = activation, usual class: activators. 210,000 compounds, 2.8% hits; further: % of control where 0% means no effect; nearly all actives have a fitted effect of over 55% in size
#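 qHTS luciferase splicing reporter: luminescence rises when SMN2 exon 7 is included in transfected HEK293 cells. Compound exposure lasted 30-36 h at 37C, with 4.5 mM final sodium butyrate as control, followed by a ONE-Glo read.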
# ELG1 DNA repair = qHTS screen for small molecules that inhibit ELG1-dependent DNA repair in human embryonic kidney (HEK293T) cells expressing luciferase-tagged ELG1 | HEK293T ELG1-luciferase reporter, luminescence, 16 h; DNA damage induced by 5-fluorouridine | Potency, µM (top dose mostly 46.1 µM), for the others: at the highest dose activity change, negative = inhibition, actives largely listed as inhibitors | AID 504467, 2011 | 330,000 compounds, 2.3% hits; further: on the % scale 0 is the no-effect control and ±100 the full control effect; nearly all actives have a fitted effect of over 55% in size
#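 Overnight (16 hr) co-exposure of 2,000 cells/well to 5-fluorouridine and compound at 37 °C preceded detection. Luciferase was quantified via ONE-Glo luminescence; loss of signal denotes inhibition.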
# Rab9 promoter act = qHTS Assay for Rab9 Promoter Activators; AID 485297, 2010; 320,000 compounds, 2.8% hits; Huh7 Rab9 promoter-luciferase reporter, luminescence, 24 h; Potency, µM (top dose mostly 9.22 µM), for inactives: at the top dose activation, negative = inhibition, usual class: activators; further: % of control where 0% means no effect; nearly all actives have a fitted effect of over 60% in size
#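 Promoter activation is measured as luciferase luminescence in Huh7 cells stably transfected with a Rab9 promoter–luciferase construct, following 24 h compound exposure at 37 °C and 10 min reagent incubation at ambient temperature.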
# An asterisk follows results filed as active; ? = inconclusive; · = no result given; [ ] = remark or other dose. The call rests on the fitted dose curve; in most records, active means well fitted curve in the direction sought with a large enough effect; inconclusive means small, poorly fitted or top-dose-only effect, or another doubt; inactive means no such curve, though single readings can be large; an effect the other way counts as inactive or inconclusive. Potency means the concentration at half of the fitted maximal effect.
SMILES,NPC1 prom act,FLuc counter,ELG1 genotoxic,SMN2 splice up,ELG1 DNA repair,Rab9 promoter act
N/C(=N\OC(=O)c1cccc2ccccc12)c1ccncc1,2%,24µM*,?,·,?,-2%
O=c1cc(/C=C/c2ccccc2)oc2c1ccc1ccccc12,-2%,?,-5%,-32%,18µM*,-1%
CC(C)COC(=O)c1ccc(NC(=O)C2C3CCC(C3)C2C(=O)O)cc1 (centres undefined),4µM*,17µM*,?,21%,?,1.1µM*
CCOc1ccc2nc(N3CCCC(C(=O)NCCCN4CCOCC4)C3)sc2c1 (centres undefined),22%,13µM*,?,13µM*,?,30%
N#Cc1ccc(S(=O)(=O)NC2CCCCNC2=O)cc1 (centres undefined),-7%,1%,1%,·,-6%,1%
COc1ccccc1/C=C/C=N/Nc1cccc(C(=O)O)c1,0.11µM*,0.54µM*,0.65µM*,·,?,0.13µM*
COc1ccc(N2CCN(C(CNC(=O)C(=O)NCc3cccs3)c3ccco3)CC2)cc1 (centres undefined),1%,0%,-9%,-29%,?,-2%
CSc1ccc(C(=O)N2CCc3ccc(NC(=O)c4ccccn4)cc3C2)cc1,?,19µM*,-34%,·,?,?
COc1ccc(Cc2nn3c(Cn4nnc5ccccc54)nnc3s2)cc1,3%,11µM*,-5%,-59%,?,-2%
O=C1N/C(=N\S(=O)(=O)Cc2ccccc2)S/C1=C/c1cccc([N+](=O)[O-])c1,-5%,?,7%,·,15%,-3%
CCOC(=O)CSC1=NC(=O)/C(=C/c2ccc(OC)cc2)S1,-27%,13µM*,?,-10%[1.84 µM],?,-32%
CC(=O)c1ccc(NS(=O)(=O)c2ccc3c(c2)N(C)CCO3)cc1,-2%,6%,-2%,·,-4%,0%
O=C(CSCc1ccco1)c1ccc(Cl)s1,2.8µM*,6.7µM*,7%,9%,?,?
N#C/C(=C(/O)c1cc2ccccc2o1)c1nc2ccccc2s1,3.2µM*,6.7µM*,3%,·,18%,?
O=C(COc1ccccc1Cl)Nc1cc(NC(=O)COc2ccccc2Cl)cc(C(=O)O)c1,?,?,?,·,?,4µM*
C=CCn1c(CCNC(=O)c2ccc(Cl)c(Cl)c2)nnc1SCCOc1ccc(OC)cc1,2%,-6%,-10%,-38%,16µM*,0%
COC(=O)[C@@H]1C[C@H]1[C@@H](NC(=O)c1cc(C)nn1C)c1ccccc1,·,·,·,-4%,·,·
COc1cc(C)ccc1OCCOc1cc(C)ccc1Cl,4%,13µM*,-2%,·,4%,-4%
CCC(C)Sc1nc2c(c(=O)[nH]1)C(c1cccs1)C1=C(CCCC1=O)N2 (centres undefined),-3%,-16%,0%,-21%,-25%,-1%
O=C(Nc1ccc2c(c1)CN(Cc1ccc(CO)o1)CC2)c1ccc(C(F)(F)F)cc1,2%,11µM*,17%,·,20%,-7%
CCc1noc(C)c1C(=O)OCC(=O)N1CCc2ccccc21,0%,3%,4%,·,?,-2%
C=CC[C@@H](CC(=O)N(CCO)Cc1ccccc1)C(=O)N[C@@H](C)COC(=O)[C@@H](CC=C)Cc1ccc(F)cc1,·,·,-6%,·,18µM*,·
COc1cc2c(cc1NC(=S)Nc1cccc(C(F)(F)F)c1)oc1ccccc12,6%,-2%,-11%,-21%,14%,0%
O=C(C1=C[C@@H](c2csc3ccccc23)C[C@@H](OCc2ccc(CO)cc2)O1)N1CCN(Cc2ccc3c(c2)OCO3)CC1,-4%,-1%,-11%,·,9.2µM*,-2%
COc1cc(NC(=O)c2sc(C)nc2C)c(OC)cc1NC(=O)c1ccccc1,-3%,2%,-10%,·,15µM*,-6%
SMILES,NPC1 prom act,FLuc counter,ELG1 genotoxic,SMN2 splice up,ELG1 DNA repair,Rab9 promoter act
Cc1cccc(/C(N)=N/OC(=O)Cc2cccc3ccccc23)c1,0%,0%,-3%,8%,-3%,2%
N#Cc1ccc(OCC(=O)N/N=C2/CC(c3ccccc3)Oc3ccccc32)cc1 (centres undefined),1%,-2%,5%,-10%,-4%,-14%
Cc1cc(C)cc(C(=O)NCCCc2ccccc2)c1,-1%,-12%,2%,-2%,1%,-1%[1.84 µM]
Cc1nnc(NC(=O)c2ccc3ccccc3c2)o1,4%,24µM*,2%,-13%,17%,11%
Cc1cccc(-n2ncc3c(Nc4ccc(C)c(Cl)c4)ncnc32)c1,·,-19%,·,·,·,·
CC(=O)Nc1ccc(NC(=O)C/C(C)=N/NC(=O)c2cccc3ccccc23)cc1,-11%,15µM*,1%,·,8%,-6%
COc1ccc(CN2CCN(Cc3nc4ccccc4s3)CC2CCO)c(C)c1C (centres undefined),-5%,-1%,3%,·,16µM*,-21%
CNCc1cn2cc(Cl)ccc2n1,0%,0%,2%,1%,14%,-2%
CSC(=S)N/N=C(\C)c1ccc(Br)cc1,0%,?,-8%,·,14%,-2%
C/C(=N\NC(=O)c1c(Cl)cnn1C)c1cccc(NC(=O)C(C)C)c1,-3%,?,-3%,-10%,?,-7%
O=C(CCCCl)Oc1ccc2cc(-c3ccc4ccccc4n3)c(=O)oc2c1,?,?,?,13µM*,?,?
COc1ccc(C(=O)N2CCN(C)C(=O)[C@@H]2C)cc1OC1CCN(C(C)C)CC1,-3%,6%,7%,·,-4%,-1%
Cc1ccc(CCNC(=O)CCS(=O)(=O)c2cc3c(cc2C)NC(=O)CO3)cc1,0%,1%,-1%,·,21%,4%
O=C(N/N=C/c1ccncc1)c1cccs1,19%,?,?,·,?,10%
O=S1(=O)N=C(Nc2ccc(O)cc2)c2ccccc21,1%,-3%,0%,7%,10%,-3%
Nc1cc(N)nc(SCC(=O)N2CCc3ccccc32)n1,?,?,13%,?,?,?
C/C(=N\OCc1nc2ccccc2c(=O)n1/N=C/c1cc(C)cc([N+](=O)[O-])c1O)c1ccccc1,13%,27µM*,?,·,?,-5%
COc1ccc(NC(=O)C2(S(=O)(=O)c3ccc(C)cc3)CC2)c(OC)c1,·,-4%,·,-12%,·,·
C(=C\n1nnc2ccccc21)/c1ccccn1,2µM*,4.3µM*,?,·,?,1.1µM*
